Hit rate of the full screen: of about 5,500 compounds, about 2,000 (36%) were called active. Another 18% or so got no clear call; they are omitted. No stated cut-off is given here; in the data, active means normalized growth mostly below about 0.91 (no sharp cut-off); inconclusive means no clear call, values can overlap the other calls; inactive means mostly above about 0.92. Some of the results follow.
Assay: chemical genetic growth profiling, strain panel (AID 1159580);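 further: tested at 20 µM; growth read once vehicle control cultures reached saturation at 30 °C; 1 = growth at the plate median or of vehicle wells; lower values mean less growth of the strain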
Conditions: growth OD

Measured: normalized growth

COc1cc([C@@H]2c3cc4c(c(O)c3C[C@H]3COC(=O)[C@@H]32)OCO4)cc(OC)c1OC
inactive: S. cerevisiae deletion strains, locus YJR043C, strain POL32, hits give low values 0.989 | S. cerevisiae deletion strains, locus YJR075W, strain HOC1, hits give low values 0.996 | S. cerevisiae deletion strains, locus YKL009W, strain mrt4, hits give low values 0.983 | S. cerevisiae deletion strains, locus YKL068W, hits give low values 0.979 | S. cerevisiae deletion strains, locus YKL085W, strain MDH1 (second series), hits give low values 0.973 | S. cerevisiae deletion strains, locus YKL085W, strain MDH1, hits give low values 0.973 | S. cerevisiae deletion strains, locus YKL160W, strain elf1, hits give low values 1 | S. cerevisiae deletion strains, locus YKL190W, strain CNB1, hits give low values 0.986 | S. cerevisiae deletion strains, locus YKR001C, strain vps1, hits give low values 1 | S. cerevisiae deletion strains, locus YKR026C, strain gcn3, hits give low values 0.985 | S. cerevisiae deletion strains, locus YKR091W, strain srl3, hits give low values 0.995 | S. cerevisiae deletion strains, locus YLL001W, strain dnm1, hits give low values 0.991 | S. cerevisiae deletion strains, locus YLL026W, hits give low values 0.993 | S. cerevisiae deletion strains, locus YLL041C, strain sdh2, hits give low values 0.99 | S. cerevisiae deletion strains, locus YLR027C, strain aat2, hits give low values 0.974 | S. cerevisiae deletion strains, locus YLR039C, strain RIC1, hits give low values 0.921 | S. cerevisiae deletion strains, locus YLR058C, strain SHM2, hits give low values 0.982 | S. cerevisiae deletion strains, locus YLR102C, strain apc9, hits give low values 0.976 | S. cerevisiae deletion strains, locus YLR221C, strain rsa3, hits give low values 0.959 | S. cerevisiae deletion strains, locus YLR258W, strain gsy2, hits give low values 1.01 | S. cerevisiae deletion strains, locus YLR262C, strain YPT6 (second series), hits give low values 0.989 | S. cerevisiae deletion strains, locus YLR262C, strain YPT6, hits give low values 0.907 | S. cerevisiae deletion strains, locus YLR268W, strain sec22, hits give low values 1.01 | S. cerevisiae deletion strains, locus YLR320W, strain mms22, hits give low values 0.963 | S. cerevisiae deletion strains, locus YLR330W, strain CHS5, hits give low values 0.981 | S. cerevisiae deletion strains, locus YLR342W, strain FKS1 (second series), hits give low values 0.971 | S. cerevisiae deletion strains, locus YLR342W, strain FKS1, hits give low values 0.983 | S. cerevisiae deletion strains, locus YLR357W, strain rsc2, hits give low values 0.999 | S. cerevisiae deletion strains, locus YLR370C, strain arc18, hits give low values 1 | S. cerevisiae deletion strains, locus YLR371W, strain rom2, hits give low values 0.946 | S. cerevisiae deletion strains, locus YLR384C, strain iki3, hits give low values 0.98 | S. cerevisiae deletion strains, locus YLR418C, strain cdc73, hits give low values 1.01 | S. cerevisiae deletion strains, locus YML016C, strain PPZ1, hits give low values 0.992 | S. cerevisiae deletion strains, locus YML032C, strain rad52, hits give low values 0.991 | S. cerevisiae deletion strains, locus YML120C, strain ndi1, hits give low values 0.998 | S. cerevisiae deletion strains, locus YML124C, strain tub3, hits give low values 0.988 | S. cerevisiae deletion strains, locus YMR058W, strain fet3, hits give low values 0.999 | S. cerevisiae deletion strains, locus YMR078C, strain ctf18, hits give low values 0.995 | S. cerevisiae deletion strains, locus YMR125W, strain sto1, hits give low values 0.986 | S. cerevisiae deletion strains, locus YMR129W, hits give low values 0.984 | S. cerevisiae deletion strains, locus YMR205C, strain PFK2, hits give low values 0.982 | S. cerevisiae deletion strains, locus YMR223W, strain ubp8, hits give low values 0.987 | S. cerevisiae deletion strains, locus YMR231W, strain pep5, hits give low values 0.991 | S. cerevisiae deletion strains, locus YMR263W, strain SAP30, hits give low values 1 | S. cerevisiae deletion strains, locus YMR307W, strain GAS1, hits give low values 1.02 | S. cerevisiae deletion strains, locus YNL067W, strain RPL9B, hits give low values 1.02 | S. cerevisiae deletion strains, locus YNL071W, strain lat1, hits give low values 1.01 | S. cerevisiae deletion strains, locus YNL128W, strain TEP1, hits give low values 0.989 | S. cerevisiae deletion strains, locus YNL153C, strain GIM3, hits give low values 1.03 | S. cerevisiae deletion strains, locus YNL209W, strain ssb2, hits give low values 1 | S. cerevisiae deletion strains, locus YNL233W, strain BNI4, hits give low values 1.04 | S. cerevisiae deletion strains, locus YNL248C, strain rpa49, hits give low values 0.984 | S. cerevisiae deletion strains, locus YNL250W, strain rad50, hits give low values 0.955 | S. cerevisiae deletion strains, locus YNL271C, strain bni1, hits give low values 0.973 | S. cerevisiae deletion strains, locus YNL298W, strain CLA4, hits give low values 0.976 | S. cerevisiae deletion strains, locus YNL307C, strain MCK1, hits give low values 0.992 | S. cerevisiae deletion strains, locus YNL322C, strain KRE1 (second series), hits give low values 1 | S. cerevisiae deletion strains, locus YNL322C, strain KRE1, hits give low values 0.979 | S. cerevisiae deletion strains, locus YNR049C, strain mso1, hits give low values 0.986 | S. cerevisiae deletion strains, locus YNR052C, strain pop2, hits give low values 0.975 | S. cerevisiae deletion strains, locus YOL006C, strain TOP1, hits give low values 1.08 | S. cerevisiae deletion strains, locus YOL012C, strain htz1 0.866 | S. cerevisiae deletion strains, locus YOL147C, strain pex11, hits give low values 0.985 | S. cerevisiae deletion strains, locus YOR001W, strain rrp6, hits give low values 0.957 | S. cerevisiae deletion strains, locus YOR061W, strain CKA2, hits give low values 0.986 | S. cerevisiae deletion strains, locus YOR069W, strain VPS5, hits give low values 0.992 | S. cerevisiae deletion strains, locus YOR070C, strain gyp1, hits give low values 0.987 | S. cerevisiae deletion strains, locus YOR080W, strain dia2, hits give low values 0.98 | S. cerevisiae deletion strains, locus YOR083W, strain WHI5, hits give low values 1.01 | S. cerevisiae deletion strains, locus YOR106W, strain vam3, hits give low values 1 | S. cerevisiae deletion strains, locus YOR136W, strain idh2, hits give low values 0.984 | S. cerevisiae deletion strains, locus YOR144C, strain elg1, hits give low values 0.984 | S. cerevisiae deletion strains, locus YOR184W, strain ser1, hits give low values 0.973 | S. cerevisiae deletion strains, locus YOR265W, strain rbl2, hits give low values 0.992 | S. cerevisiae deletion strains, locus YOR270C, strain vph1, hits give low values 0.98 | S. cerevisiae deletion strains, locus YOR290C, strain snf2, hits give low values 0.987 | S. cerevisiae deletion strains, locus YOR316C, strain cot1, hits give low values 0.983 | S. cerevisiae deletion strains, locus YPL051W, strain arl3, hits give low values 0.965 | S. cerevisiae deletion strains, locus YPL055C, strain LGE1, hits give low values 1.03 | S. cerevisiae deletion strains, locus YPL078C, strain atp4, hits give low values 1.01 | S. cerevisiae deletion strains, locus YPL106C, strain sse1, hits give low values 0.987 | S. cerevisiae deletion strains, locus YPL240C, strain hsp82, hits give low values 0.992 | S. cerevisiae deletion strains, locus YPL241C, strain CIN2, hits give low values 0.987 | S. cerevisiae deletion strains, locus YPR119W, strain clb2, hits give low values 0.979 | S. cerevisiae deletion strains, locus YPR141C, strain kar3, hits give low values 0.979 | S. cerevisiae deletion strains, locus YPR163C, strain tif3, hits give low values 0.97 | S. cerevisiae deletion strains, locus YPR167C, strain met16, hits give low values 0.971 | S. cerevisiae deletion strains, strain wtn01, hits give low values 1 | S. cerevisiae strains, strain wild type, hits give low values 0.99
